Compounds with a hit are over-represented: about 12% of the library has one in this group of screens.
KCC2 mod: modulators of human KCC2 chloride dependent transport; Q9H2X9; KCC2 cells, thallium flux FluoZin-2 fluorescence; B-score of Tl+ flux slope (higher = more flux/activation; lower = inhibition) at 10 µM; hit rate 2.2% among 190,000;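 active = thallium flux slope and its plate-corrected score both differing from the plate sample mean at a set confidence after two filtering rounds, in either direction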;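 note: slope of fluorescence scaled to starting intensity during 10 to 20 s after thallium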
Target sequence (Q9H2X9 whole entry, looked up): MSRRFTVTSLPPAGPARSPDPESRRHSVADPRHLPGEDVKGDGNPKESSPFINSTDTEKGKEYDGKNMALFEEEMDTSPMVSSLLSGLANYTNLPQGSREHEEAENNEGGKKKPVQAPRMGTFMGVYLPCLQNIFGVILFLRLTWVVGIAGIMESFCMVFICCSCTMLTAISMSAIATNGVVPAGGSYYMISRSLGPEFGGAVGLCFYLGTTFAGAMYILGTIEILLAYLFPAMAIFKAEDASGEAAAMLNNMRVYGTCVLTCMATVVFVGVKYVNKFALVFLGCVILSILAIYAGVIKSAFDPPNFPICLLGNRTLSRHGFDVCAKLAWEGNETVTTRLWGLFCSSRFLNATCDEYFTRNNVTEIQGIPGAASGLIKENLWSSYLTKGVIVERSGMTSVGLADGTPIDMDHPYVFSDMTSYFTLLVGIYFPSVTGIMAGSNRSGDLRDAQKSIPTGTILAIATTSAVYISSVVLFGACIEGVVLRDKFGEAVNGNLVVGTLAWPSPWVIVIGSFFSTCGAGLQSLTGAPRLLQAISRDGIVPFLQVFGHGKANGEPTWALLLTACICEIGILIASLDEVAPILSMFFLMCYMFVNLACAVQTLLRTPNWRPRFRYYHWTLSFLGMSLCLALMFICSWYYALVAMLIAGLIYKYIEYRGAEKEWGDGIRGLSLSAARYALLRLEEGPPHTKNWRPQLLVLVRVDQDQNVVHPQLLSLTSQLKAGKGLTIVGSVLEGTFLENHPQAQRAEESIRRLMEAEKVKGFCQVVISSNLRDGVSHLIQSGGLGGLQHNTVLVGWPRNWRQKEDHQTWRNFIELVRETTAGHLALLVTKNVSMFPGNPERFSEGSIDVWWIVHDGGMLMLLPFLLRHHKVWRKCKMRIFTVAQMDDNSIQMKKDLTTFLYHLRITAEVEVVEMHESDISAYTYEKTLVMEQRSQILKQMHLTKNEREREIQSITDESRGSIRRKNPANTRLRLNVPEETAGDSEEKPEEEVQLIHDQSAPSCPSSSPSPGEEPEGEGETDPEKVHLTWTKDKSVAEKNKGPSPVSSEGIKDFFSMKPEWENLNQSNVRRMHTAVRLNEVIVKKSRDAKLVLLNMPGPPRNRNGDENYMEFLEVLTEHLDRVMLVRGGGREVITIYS
L major viab: reduces viability of Leishmania major promastigotes | hit rate 9% among 200,000 | inhibition, % at 10 µM | resazurin fluorescence viability | AID 1063; in the data active = inhibition above about 50%;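 note: promastigotes grown with compound for 44 hours at 28 °C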
ROMK mod: modulators of human ROMK potassium channel; P48048; hit rate 2% among 130,000; Tet-inducible ROMK, thallium flux fluorescence; actives lie on both sides; B-score at 10 µM;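 active = signal ratio slope over the read window, or its plate-corrected B-score, at least 3 SD from the plate mean, either direction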;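 note: B-score of the F/F0 ratio slope over 7 to 12 s after thallium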
WT yeast gro inh: growth inhibition of WT yeast, mitochondrial fusion screen; inhibition, % at 10 µM; hit rate 2.1% among 190,000; mitochondrial fusion phenotypic screen, WT strain; in the data active = inhibition above about 58%; tested in S. cerevisiae
m-calpain inh: blocks pig calpain II enzyme activity; purified calpain II, fluorogenic peptide substrate, 30 min; inhibition, % at 16 µM; hit rate 0.37% among 220,000;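 active = inhibition above about 50%, limit read from the data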
A number is an active result; - = inactive; . = no result given.

SMILES	KCC2 mod	L major viab	ROMK mod	WT yeast gro inh	m-calpain inh
c1ccc(-c2nc(N3CCCCCC3)nc(-n3ccnc3)n2)cc1	-	96.1	-	-	-
CCCn1c(Nc2nc3ccccc3n2C)nc2ccccc21	-	-	-	-	-
COc1cc(/C=C2/CCc3ccccc3C2=O)cc(OC)c1OC	-	55	.	-	-
Oc1ccccc1/C=N/Nc1ccnc(SCc2ccccc2)n1	-	96	-	-	-
COc1ccc(CNc2ccc(S(N)(=O)=O)cc2)cc1	-	-	.	-	-
CN(c1ccccc1)S(=O)(=O)c1ccc(NC(=O)c2cccs2)cc1	-	-	-	-	-
CCOC(=O)C1=C(CC)Nc2ccccc2N=C1NC(=O)c1ccc(S(=O)(=O)N2CCCC2)cc1	-	-	-	-	-
CCCN(CCC)C(=O)CSc1nc2ccccc2c(=O)n1C1CCCC1	-	-	-	-	-
O=C1C=CC2C(c3ccc4c(c3)OCO4)CC1N2Cc1ccccc1 (stereo not given)	-	99.8	.	-	-
COc1ccc(CN2C(=O)CS(=O)CC2=O)cc1OC	.	-	.	-	-
CCC(c1nnc(SCC(=O)Nc2ccc(C(C)=O)cc2)n1C1CCCCC1)N(C)C (stereo not given)	-	61	-	-	-
CCCCn1ccnc1C(=O)c1ccc(S(=O)(=O)N2CCCC2)cc1	-	.	.	.	-
CCOC(=O)c1c(-c2ccc(OC)cc2)csc1NC(=O)CCN1CCOCC1	-	84	-	-	-
Cc1nn(CC(=O)Nc2ccc3c(c2)nc2n3CCN(C3CCCCC3)C2)c(=O)c2ccccc12	-	72	-	-	-
COCCn1c(SCc2ccc(C(=O)OC)o2)nc2cc(Cl)ccc2c1=O	-	-	.	-	-
COc1ccc(Cl)cc1C(=O)Nc1ccc(CN2CCCCC2)cc1	-	98	-	-	-
Cc1cc(/C=C(\C#N)c2nc3ccccc3[nH]2)c(C)n1C	-	-	-	-	-
CCCCNS(=O)(=O)c1ccc2nc(SCC(N)=O)[nH]c2c1	-	.	.	.	-
CC1CCc2sc3nc(NCc4ccco4)n4ncnc4c3c2C1 (stereo not given)	-	-	-	82.3	-
CC(C)(CO)NCc1ccc(Br)cc1	-	-	-	-	-
CC(=O)N1CC=C2C(C#N)=C(N)C(C#N)(C#N)[C@H](c3ccoc3)[C@H]2C1	-	-	-	-	-
CC(=O)N1CCc2cc(S(=O)(=O)NCCN3CCC(C)CC3)ccc21	.	58.4	-	-	-
O=C(Nc1ccc(O)c(-c2nc3ccccc3s2)c1)c1cccs1	-	62.1	-	-	-
Cc1onc(-c2ccccc2)c1C(=O)N/N=C/c1cn(C)c2ccccc12	-	-	-	-	-
O=C(c1ccc(COc2ccccc2Cl)o1)N1N=C(C(F)F)CC1(O)C(F)F (stereo not given)	-	-	-	-	-
SMILES	KCC2 mod	L major viab	ROMK mod	WT yeast gro inh	m-calpain inh
O=C(NCCN1CCOCC1)c1ccc2c(c1)N(Cc1ccccc1F)C(=O)c1ccccc1S2	-	100.1	-	-	-
N#CC1=C(N)OC2=C(CC/C2=C\c2ccccc2Cl)C1c1ccccc1Cl (stereo not given)	-	73	.	-	-
CC1CCCN(CC(=O)Nc2ccc(S(=O)(=O)N3CCCCCC3)cc2)C1 (stereo not given)	-	83.6	-	-	-
CC1=CC2=NC(=O)/C(=C/c3cccs3)C(=N)N2O1	-	.	.	.	-
Cc1ccc(C)n1NC(=O)c1ccc(O)cc1	-	-	-	-	-
CCN(CC)CCCNC(=S)N(Cc1ccco1)Cc1cc2cc3c(cc2[nH]c1=O)OCCO3	-	-	.	-	-
Cc1cc(O)ccc1NC(=O)CCN1C(=O)c2ccc([N+](=O)[O-])cc2C1=O	-	70	.	-	-
CCCN(CCC)Cc1cc(=O)oc2cc3c(cc12)CCC3	-	.	.	.	-
Cc1cc(C)n2nc(SCC(=O)c3cc(C)n(CC4CCCO4)c3C)nc2n1 (stereo not given)	-	-	-	-	-
NC(=O)c1sc(=S)n2c1[nH]c(=O)c1sccc12	-	-	-	-	-
Cc1c(C(=O)Oc2cccc3ccccc23)cnn1-c1ccccc1	-	-	-	.	-
Cc1ccc2c(=O)c(CN(C)C3CCN(C)CC3)c(C)[nH]c2c1C	.	.	-	.	.
COCCOc1cc(NC(=O)c2sccc2Oc2ccc([N+](=O)[O-])cc2F)c(Cl)cc1Cl	.	-	.	-	-
CCN(CC)S(=O)(=O)c1ccc(-c2nnc(SCC(=O)N3c4ccccc4CC3C)n2CC)cc1 (stereo not given)	-	91	-	-	-
O=C(COC(=O)c1cncc(Br)c1)Nc1nc(-c2ccc(F)cc2)cs1	-	.	.	.	-
Cc1[nH]c2ccccc2c1C(=O)COc1ccccc1	-	-	-	-	-
Cn1c(=O)c2c(SCc3cccnc3)nc(C3CC3)nc2n(C)c1=O	.	53	.	-	-
CC(=O)OC(C)CS(=O)(=O)c1ccccc1 (stereo not given)	-	-	-	-	-
S=c1[nH]nc(-c2ccccc2)n1/N=C/C=C/c1ccco1	-	-	.	-	-
O=C(CCl)Nc1cc(S(=O)(=O)N2CCCCCC2)ccc1Cl	-	99	-	-	-
CC(C)COc1ccc(CSCCNC(=S)Nc2ccccc2)cc1	-	72	.	76	65
COc1ccc(C(=O)NNC(=O)c2ccc(C)cc2)cc1S(=O)(=O)N1CCCC1	-	-	-	-	-
Cc1ccc(-c2nc3cc(NC(=O)C(C)C)ccc3o2)cc1	-	-	.	-	-
COc1cc(/C=C2/S/C(=N/S(=O)(=O)Cc3ccccc3)NC2=O)c([N+](=O)[O-])cc1OC	.	.	.	.	-
O=C(O)CSc1nc2sc3c(c2c(=O)n1-c1ccccc1)CCC3	-	.	-	.	-
SMILES	KCC2 mod	L major viab	ROMK mod	WT yeast gro inh	m-calpain inh
O=C(CSc1nc2ccccc2c(=O)n1-c1ccc(F)cc1)Nc1ccc2c(c1)CCC2	-	80.6	.	-	-
CCOC(=O)C1=NN(c2ccccc2)C(c2ccccc2)CC1=O (stereo not given)	-	-	.	-	-
O=C(CSc1nc2ccccc2c(=O)n1-c1ccc(F)cc1F)Nc1ccc2c(c1)CCC2	-	99.0	.	-	-
COc1ccc(NC(=O)Cn2c(=O)n(-c3ccccc3)c(=O)c3oc4ccccc4c32)c(OC)c1	-	61	-	-	-
O=C(OCC(O)CN1CCCCC1)C12CC3CC(CC(C3)C1)C2 (stereo not given)	.	91	-	-	-
OCCN(Cc1ccccc1)Cc1ccc(Cl)cc1Cl	-	-	.	-	-
CCOC(=O)c1sc2nc(CSc3ccccc3)nc(N3CCCN(C)CC3)c2c1C	-	100.2	-	92.6	-
COc1ccc(/C=C/C(=O)c2c(C)nc3ccccn23)cc1	-	-	.	-	-
CCc1cc2c3c(c1)C(C)CC(C)(C)N3C(=O)C2=O (stereo not given)	-	-	-	-	-
CCOc1ccc(C(=O)C(CN2CCOCC2)c2ccccc2)cc1 (stereo not given)	-	99	-	-	-
N#CC(c1ccncc1)(c1ncc(C(F)(F)F)cc1Cl)N1CCOCC1 (stereo not given)	-	-	.	-	69.3
CN1CCc2c(sc3c2C(=O)NC(c2ccc(-c4cccc(Cl)c4)o2)N3)C1 (stereo not given)	-	67.7	.	-	-

Screening data from PubChem BioAssay.
